# Experimental data: PMC5540273 (PLoS ONE, 2017)
# Values joined by “and” are separate entries in the source; they are usually repeats but may differ in a detail not shown here. Equal entries are not always repeated. Where two headings read alike, the source gives them in different places.
# Columns and labels:
# EIF2AK1 = conditions: concentration: 1 μM, replicates: in singlicate; n = 1
# EPHA1 = conditions: concentration: 1 μM, replicates: in singlicate, n = 1
# EPHA2 = conditions: concentration: 1 μM, replicates: in singlicate; n = 1
# EPHA3 = conditions: concentration: 1 μM, replicates: in singlicate, n = 1
# EPHA4 = conditions: concentration: 1 μM, replicates: in singlicate, n = 1
# EPHA5 = conditions: concentration: 1 μM, replicates: in singlicate; n = 1
# EPHA6 = conditions: concentration: 1 μM, replicates: in singlicate, n = 1
# EPHA7 = conditions: concentration: 1 μM, replicates: in singlicate; n = 1
# EPHA8 = conditions: concentration: 1 μM, replicates: in singlicate, n = 1
# EPHB1 = conditions: concentration: 1 μM, replicates: in singlicate, n = 1
# EPHB2 = conditions: concentration: 1 μM, replicates: in singlicate; n = 1
# EPHB3 = conditions: concentration: 1 μM, replicates: in singlicate, n = 1
# EPHB4 = conditions: concentration: 1 μM, replicates: in singlicate, n = 1
# EPHB6 = conditions: concentration: 1 μM, replicates: in singlicate, n = 1
# ERBB2 = conditions: concentration: 1 μM, replicates: in singlicate, n = 1
# ERBB3 = conditions: concentration: 1 μM, replicates: in singlicate, n = 1
# ERBB4 = conditions: concentration: 1 μM, replicates: in singlicate, n = 1
# ERK1 = system: T1, ERK1; conditions: concentration: 1 μM, replicates: in singlicate; n = 1
# T1 construct: gene MAPK3
# ERK2 = system: T2, ERK2; conditions: concentration: 1 μM, replicates: in singlicate; n = 1
# T2 construct: gene MAPK1
# ERK3 = system: T3, ERK3; conditions: concentration: 1 μM, replicates: in singlicate, n = 1
# T3 construct: gene MAPK6
# 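Note: KINOMEscan kinase panel screen.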
compound,measurement,setting,value
Cc1cccc(-c2nc(Nc3ccc4[nH]nnc4c3)c3ccccc3n2)n1 [GW867587],%Inh,EIF2AK1,0%
same,%Inh,EPHA1,0%
same,%Inh,EPHA2,0%
same,%Inh,EPHA3,0%
same,%Inh,EPHA4,0%
same,%Inh,EPHA5,0%
same,%Inh,EPHA6,0%
same,%Inh,EPHA7,0%
same,%Inh,EPHA8,0%
same,%Inh,EPHB1,6%
same,%Inh,EPHB2,0%
same,%Inh,EPHB3,0%
same,%Inh,EPHB4,0%
same,%Inh,EPHB6,0%
same,%Inh,ERBB2,0%
same,%Inh,ERBB3,0%
same,%Inh,ERBB4,11%
same,%Inh,ERK1,0%
same,%Inh,ERK2,0%
same,%Inh,ERK3,0%
CC(C)(C)OC(=O)NC1CCCN(c2cc(-c3ccc4c(N)n[nH]c4c3)nc(N)n2)C1 (stereo not shown) [GSK2286096],%Inh,EIF2AK1,4%
same,%Inh,EPHA1,8%
same,%Inh,EPHA2,11%
same,%Inh,EPHA3,0%
same,%Inh,EPHA4,14%
same,%Inh,EPHA5,0%
same,%Inh,EPHA6,9%
same,%Inh,EPHA7,0%
same,%Inh,EPHA8,6%
same,%Inh,EPHB1,10%
same,%Inh,EPHB2,90.5%
same,%Inh,EPHB3,14%
same,%Inh,EPHB4,9%
same,%Inh,EPHB6,0%
same,%Inh,ERBB2,0%
same,%Inh,ERBB3,0%
same,%Inh,ERBB4,33%
same,%Inh,ERK1,0%
same,%Inh,ERK2,0%
same,%Inh,ERK3,0%
COC(=O)c1cccc(NC(=O)NCCNc2ccnc(Nc3ccc(F)cc3)n2)c1 [GSK1379883],%Inh,EIF2AK1,0%
same,%Inh,EPHA1,5%
same,%Inh,EPHA2,32%
same,%Inh,EPHA3,0%
same,%Inh,EPHA4,7%
same,%Inh,EPHA5,0%
same,%Inh,EPHA6,20%
same,%Inh,EPHA7,3%
same,%Inh,EPHA8,9%
same,%Inh,EPHB1,4%
same,%Inh,EPHB2,0%
same,%Inh,EPHB3,21%
same,%Inh,EPHB4,6%
same,%Inh,EPHB6,4%
same,%Inh,ERBB2,14%
same,%Inh,ERBB3,15%
same,%Inh,ERBB4,28%
same,%Inh,ERK1,0%
same,%Inh,ERK2,11%
same,%Inh,ERK3,0%
CNc1nccc(-c2c(-c3ccc(F)cc3)ncn2CCCN2CCOCC2)n1 [SB-222516],%Inh,EIF2AK1,12%
same,%Inh,EPHA1,14%
same,%Inh,EPHA2,0%
same,%Inh,EPHA3,0%
same,%Inh,EPHA4,0%
same,%Inh,EPHA5,0%
same,%Inh,EPHA6,0%
same,%Inh,EPHA7,21%
same,%Inh,EPHA8,25%
same,%Inh,EPHB1,17%
same,%Inh,EPHB2,0%
same,%Inh,EPHB3,0%
same,%Inh,EPHB4,8%
same,%Inh,EPHB6,0%
same,%Inh,ERBB2,0%
same,%Inh,ERBB3,30%
same,%Inh,ERBB4,8%
same,%Inh,ERK1,7%
same,%Inh,ERK2,1%
same,%Inh,ERK3,0%
COc1ccc(NC(=O)c2ccc(-c3cc(-c4nnc(C)o4)ccc3C)cc2)cc1 [GW595885],%Inh,EIF2AK1,0%
same,%Inh,EPHA1,8%
same,%Inh,EPHA2,7%
same,%Inh,EPHA3,0%
same,%Inh,EPHA4,7%
same,%Inh,EPHA5,0%
same,%Inh,EPHA6,0%
same,%Inh,EPHA7,0%
same,%Inh,EPHA8,6%
same,%Inh,EPHB1,0%
same,%Inh,EPHB2,10%
same,%Inh,EPHB3,13%
same,%Inh,EPHB4,6%
same,%Inh,EPHB6,0%
same,%Inh,ERBB2,18%
same,%Inh,ERBB3,0%
same,%Inh,ERBB4,7%
same,%Inh,ERK1,0%
same,%Inh,ERK2,0%
same,%Inh,ERK3,0%
Cl.Cl.c1ccc(-c2cc3ccncc3cc2OC2CCNCC2)cc1 [GSK1122999],%Inh,EIF2AK1,13%
same,%Inh,EPHA1,11%
same,%Inh,EPHA2,13%
same,%Inh,EPHA3,0%
same,%Inh,EPHA4,9%
same,%Inh,EPHA5,0%
same,%Inh,EPHA6,12%
same,%Inh,EPHA7,5%
same,%Inh,EPHA8,13%
same,%Inh,EPHB1,25%
same,%Inh,EPHB2,47%
same,%Inh,EPHB3,17%
same,%Inh,EPHB4,5%
same,%Inh,EPHB6,11%
same,%Inh,ERBB2,10%
same,%Inh,ERBB3,0%
same,%Inh,ERBB4,0%
same,%Inh,ERK1,0%
same,%Inh,ERK2,4%
same,%Inh,ERK3,24%
COc1ccc(-c2oc3ncnc(N)c3c2-c2ccc(OC)cc2)cc1 [SB-589132],%Inh,EIF2AK1,3%
same,%Inh,EPHA1,70%
same,%Inh,EPHA2,19%
same,%Inh,EPHA3,0%
same,%Inh,EPHA4,32%
same,%Inh,EPHA5,0%
same,%Inh,EPHA6,50%
same,%Inh,EPHA7,0%
same,%Inh,EPHA8,9%
same,%Inh,EPHB1,0%
same,%Inh,EPHB2,0%
same,%Inh,EPHB3,24%
same,%Inh,EPHB4,5%
same,%Inh,EPHB6,36%
same,%Inh,ERBB2,41%
same,%Inh,ERBB3,46%
same,%Inh,ERBB4,33%
same,%Inh,ERK1,0%
same,%Inh,ERK2,0%
same,%Inh,ERK3,6%
COc1ccc(-c2nc3n(c2-c2ccncc2)CCC3)cc1 [SKF-104493],%Inh,EIF2AK1,0%
same,%Inh,EPHA1; 1 µM,18% and 0%
same,%Inh,EPHA2,0%
same,%Inh,EPHA3; 1 µM,0% and 18%
same,%Inh,EPHA4; 1 µM,0% and 17%
same,%Inh,EPHA5,0%
same,%Inh,EPHA6; 1 µM,10% and 7%
same,%Inh,EPHA7,0%
same,%Inh,EPHA8; 1 µM,8% and 0%
same,%Inh,EPHB1; 1 µM,0% and 22%
same,%Inh,EPHB2,0%
same,%Inh,EPHB3; 1 µM,10% and 4%
same,%Inh,EPHB4; 1 µM,16% and 11%
same,%Inh,EPHB6; 1 µM,8% and 0%
same,%Inh,ERBB2; 1 µM,0% and 29%
same,%Inh,ERBB3; 1 µM,0% and 8%
same,%Inh,ERBB4; 1 µM,29% and 18%
same,%Inh,ERK1,0%
same,%Inh,ERK2,0%
same,%Inh,ERK3; 1 µM,0% and 9%
